± gives the standard deviation of the averaged measurements.
Assays:
Experiment in all cases: cell viability (% of vehicle); higher = less cytotoxic
Settings in all cases: 10 µM; 72 h
HCI01 = system: HCI01 (cells of a triple-negative basal-like breast cancer xenograft)
HCI03 = system: HCI03 (cells of an ER-positive luminal breast cancer xenograft)
HCI09 = system: HCI09 (cells of a triple-negative luminal androgen receptor type breast cancer xenograft)
HCI11 = system: HCI11 (cells of an ER-positive luminal breast cancer xenograft)
HCI13 = system: HCI13 (cells of an ER-positive luminal breast cancer xenograft)
HCI16 = system: HCI16 (cells of a triple-negative basal-like breast cancer xenograft)
UCD52 = system: UCD52 (cells of a triple-negative basal-like breast cancer xenograft)
WHIM2 = system: WHIM2 (cells of a triple-negative basal-like breast cancer xenograft)
WHIM30 = system: WHIM30 (cells of a triple-negative basal-like breast cancer xenograft)
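Note: PDX cells carrying CMV promoter-driven luciferase, viability read as total photon flux per second by IVIS imaging following D-luciferin, vehicle control 0.1% DMSO.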

| SMILES | cell viability (HCI01) | cell viability (HCI03) | cell viability (HCI09) | cell viability (HCI11) | cell viability (HCI13) | cell viability (HCI16) | cell viability (UCD52) | cell viability (WHIM2) | cell viability (WHIM30) |
| --- | --- | --- | --- | --- | --- | --- | --- | --- | --- |
| O=C(O)c1nn(Cc2ccc(Cl)cc2Cl)c2ccccc12 [Lonidamine] | 88.9 ± 18 | 112 | 92.9 ± 6.3 | 82.9 | 85.1 ± 8.5 | 124 | 82.6 ± 1.7 | 80.2 ± 32 | 138.9 ± 1.1 |
| Cc1cc(O)ccc1Cl [Chlorocresol] | 114 ± 41 | 120 | 88.6 ± 17 | 85.9 | 77.6 ± 8.4 | 107 | 87.1 ± 2.5 | 98.6 ± 25 | 91.9 ± 1.3 |
| c1ccc2c(c1)sc1ccccc12 [Dibenzothiophene] | 137 ± 39 | 105 | 87.3 ± 1.6 | 103 | 85 ± 12 | 123 | 115 ± 14 | 117 ± 11 | 98.7 ± 1 |
| CN1C(=O)CCS(=O)(=O)C1c1ccc(Cl)cc1 (stereo not drawn) [Chlormezanone] | 90 ± 11 | 118 | 92.3 ± 7.5 | 105 | 71.1 ± 7.2 | 122 | 104 ± 10 | 113 ± 12 | 172.2 ± 0.74 |
| CNC1CC(N)C(O)C(OC2OC(CO)C(O)C3OC4(OC(C(N)CO)C(O)C(O)C4O)OC23)C1O (stereo not drawn) [Hygromycin B] | 66.3 ± 21 | 70.2 | 122 ± 75 | 110 | 114.5 ± 1.1 | 94.3 | 87.4 ± 22 | 97.2 ± 1.2 | 88.3 ± 23 |
| CCC(C(N)=O)N1CCCC1=O (stereo not drawn) [Levetiracetam] | 141 ± 6.8 | 166 | 116 ± 17 | 98 | 107 ± 14 | 120 | 126 ± 17 | 91.7 ± 10 | 143 ± 4.9 |
| CC(=O)O[C@@]12CO[C@@H]1C[C@@H](O)[C@@]1(C)C(=O)[C@@H](O)C3=C(C)[C@@H](O)C[C@@](O)([C@@H](OC(=O)c4ccccc4)[C@H]21)C3(C)C [10-DAB (10-Deacetylbaccatin)] | 138 ± 19 | 107 | 99.3 ± 2.1 | 108 | 97.8 ± 2.6 | 126 | 79.2 ± 2.9 | 84.7 ± 18 | 126 ± 7.2 |
| N/C(N)=N\N.Cl [Aminoguanidine hydrochloride] | 100 ± 16 | 105 | 95.2 ± 6.9 | 64 | 90 ± 2.4 | 118 | 99.6 ± 9.3 | 95.1 ± 21 | 53.4 ± 6.4 |
| Cc1cccc(C(C)c2cnc[nH]2)c1C.Cl (stereo not drawn) [Medetomidine HCl] | 108 ± 7.7 | 102 | 93.2 ± 21 | 103 | 100.9 ± 1 | 95.4 | 87.4 ± 2.9 | 89.3 ± 22 | 113 ± 5.8 |
| Br.COC(=O)C1=CCCN(C)C1 [Arecoline hydrobromide] | 94 ± 16 | 135 | 106 ± 21 | 88.9 | 103 ± 9.4 | 121 | 121 ± 21 | 116 ± 1.5 | 114 ± 16 |
| CCCN1CC(CSC)CC2c3cccc4[nH]cc(c34)CC21.CS(=O)(=O)O (stereo not drawn) [Pergolide mesylate] | 107.1 ± 0.5 | 92.4 | 106 ± 8.8 | 87.6 | 98.3 ± 5.6 | 124 | 76.5 ± 1.3 | 101 ± 14 | 110 ± 12 |
| CCC1(c2ccc(N)cc2)CCC(=O)NC1=O (stereo not drawn) [Aminoglutethimide] | 108 ± 13 | 113 | 103 ± 12 | 103 | 112 ± 12 | 103 | 93.01 ± 0.41 | 88.9 ± 8 | 108 ± 2.7 |
| O=c1[nH]c2ccccc2n1C1CCN(CCCC(c2ccc(F)cc2)c2ccc(F)cc2)CC1 [Pimozide] | 103 ± 21 | 104 | 48.1 ± 31 | 70.4 | 69.39 ± 0.41 | 103 | 86.7 ± 16 | 103 ± 24 | 93.69 ± 0.39 |
| COc1cc2c(cc1OC)C13CCN4CC5=CCOC6CC(=O)N2C1C6C5CC43 (stereo not drawn) [Brucine] | 90.3 ± 9.9 | 132 | 98.2 ± 29 | 94.5 | 106 ± 11 | 100 | 106 ± 1.5 | 83.5 ± 22 | 96.6 ± 4.8 |
| CC(C)c1c(CN(C)C(C)Cc2ccccc2)n(C)n(-c2ccccc2)c1=O (stereo not drawn) [Famprofazone] | 121 ± 24 | 129 | 79.2 ± 5.1 | 111 | 85.3 ± 14 | 121 | 87.7 ± 11 | 97.6 ± 16 | 124 ± 8.3 |
| Cn1c(COP(=O)(NCCBr)NCCBr)cnc1[N+](=O)[O-] | 99.5 ± 14 | 100 | 123 ± 33 | 120 | 153.9 ± 0.46 | 44.9 | 81.4 ± 2.1 | 44.6 ± 2.6 | 107 ± 2.5 |
| CN(C)C(=O)Oc1ccc[n+](C)c1.[Br-] [Pyridostigmine Bromide] | 104 ± 11 | 120 | 103 ± 3.5 | 92.1 | 136 ± 13 | 105 | 72 ± 2.6 | 96.8 ± 6.6 | 101 ± 3.2 |
| CN1[C@@H]2C[C@@H](O)C[C@H]1[C@@H]1O[C@@H]12 [Scopine] | 134 ± 21 | 138 | 110 ± 8.5 | 110 | 129 ± 14 | 99 | 103 ± 18 | 112 ± 21 | 144 ± 4 |
| CCCC[N+]1(C)[C@@H]2C[C@@H](OC(=O)[C@H](CO)c3ccccc3)C[C@H]1[C@@H]1O[C@@H]12 (stereo partly drawn) [Scopolamine butylbromide] | 105 ± 5.4 | 116 | 88.8 ± 19 | 97.3 | 97.4 ± 2.5 | 119 | 100.7 ± 0.64 | 137 ± 14 | 133 ± 4.2 |
| Oc1cc(Cl)ccc1Oc1ccc(Cl)cc1Cl [Triclosan] | 73.5 ± 14 | 109 | 41.7 ± 24 | 71.7 | 66.4 ± 20 | 137 | 97.1 ± 9.6 | 49.5 ± 1.1 | 109.3 ± 1 |

| SMILES | cell viability (HCI01) | cell viability (HCI03) | cell viability (HCI09) | cell viability (HCI11) | cell viability (HCI13) | cell viability (HCI16) | cell viability (UCD52) | cell viability (WHIM2) | cell viability (WHIM30) |
| --- | --- | --- | --- | --- | --- | --- | --- | --- | --- |
| CN(C)C1C(=O)C(C(N)=O)=C(O)C2(O)C(=O)C3=C(O)c4c(O)cccc4C(C)(O)C3C(O)C12 (stereo not drawn) [Oxytetracycline (Terramycin)] | 83 ± 9.9 | 126 | 108 ± 23 | 85.3 | 115 ± 6.2 | 122 | 99.8 ± 2.1 | 72.1 ± 17 | 121 ± 4.7 |
| C[C@]12CC[C@H]3[C@@H](CC[C@@]45O[C@@H]4C(O)=C(C#N)C[C@]35C)[C@@H]1CC[C@@H]2O [Trilostane] | 131 ± 24 | 119 | 90.1 ± 5.6 | 114 | 73.7 ± 19 | 103 | 115 ± 8.4 | 115 ± 15 | 100 ± 15 |
| CN1C2CCC1CC(OC(=O)C(CO)c1ccccc1)C2.CN1C2CCC1CC(OC(=O)C(CO)c1ccccc1)C2.O.O=S(=O)(O)O (stereo not drawn) [Atropine] | 104 ± 7.5 | 134 | 108 ± 16 | 114 | 95.4 ± 4.6 | 101 | 83.3 ± 5.5 | 91.6 ± 19 | 98.4 ± 7.8 |
| Cl.Cn1c(CCCC(=O)O)nc2cc(N(CCCl)CCCl)ccc21 [Bendamustine HCl] | 98.2 ± 7.3 | 93.5 | 95.2 ± 2.5 | 83.5 | 94.9 ± 12 | 77.4 | 97.9 ± 1.9 | 71.4 ± 9.1 | 92.1 ± 14 |
| Nc1nc(N)nc(NC2CC2)n1 [Cyromazine] | 111 ± 13 | 182 | 107 ± 1.9 | 97.8 | 109 ± 22 | 134 | 100 ± 2.3 | 105 ± 28 | 154 ± 13 |
| CCN(C)C(=O)Oc1cccc(C(C)N(C)C)c1 (stereo not drawn) [Rivastigmine] | 107 ± 11 | 112 | 109 ± 4.2 | 106 | 98.3 ± 1.7 | 96.3 | 101 ± 7.6 | 103 ± 16 | 118 ± 9.7 |
| Cn1cc(C2=C(c3cn(C4CCN(Cc5ccccn5)CC4)c4ccccc34)C(=O)NC2=O)c2ccccc21 | 94 ± 30 | 95.8 | 72.7 ± 44 | 82.3 | 72.1 ± 9.6 | 99.5 | 49 ± 7.5 | 107 ± 18 | 119 ± 5.6 |
| Cc1cccc(C)c1NC1=NCCCS1.Cl [Xylazine HCl] | 159 ± 36 | 120 | 110 ± 12 | 115 | 105 ± 6.4 | 124 | 92.3 ± 11 | 120 ± 7 | 127 ± 8 |
| Cc1cccc(Cc2cnc[nH]2)c1C.Cl [Detomidine HCl] | 118 ± 4 | 114 | 96.9 ± 30 | 97.2 | 79.4 ± 6.8 | 92 | 84.9 ± 4.3 | 85.5 ± 32 | 135 ± 3 |
| CC(C)OC(=O)[C@H](C)N[P@](=O)(CO[C@H](C)Cn1cnc2c(N)ncnc21)Oc1ccccc1 | 97.2 ± 1.3 | 109 | 87.9 ± 11 | 112 | 65.7 ± 8 | 183 | 103.7 ± 0.83 | 117.1 ± 0.62 | 144 ± 8.2 |
| O=c1cccc2n1C[C@@H]1CNC[C@H]2C1 [Cytisine] | 93.3 ± 12 | 112 | 97.8 ± 15 | 95 | 106 ± 14 | 128 | 90.9 ± 4.7 | 87.9 ± 19 | 81.4 ± 3.6 |
| O=C(OC1C[N+]2(CCCOc3ccccc3)CCC1CC2)C(O)(c1cccs1)c1cccs1.[Br-] (stereo not drawn) [Aclidinium Bromide] | 113 ± 14 | 131 | 104 ± 6.3 | 94.2 | 185 ± 6.3 | 93.9 | 79.7 ± 14 | 84.7 ± 7.7 | 106 ± 11 |
| CC(NC(C)(C)C)C(=O)c1cccc(Cl)c1.Cl (stereo not drawn) [Bupropion hydrochloride] | 101 ± 2.5 | 109 | 99.6 ± 20 | 85.6 | 103 ± 1.1 | 113 | 90.5 ± 14 | 104 ± 5.2 | 121 ± 10 |
| CC(=O)OC1CC2CCC3C(CCC4(C)C3CC([N+]3(C)CCCCC3)C4OC(C)=O)C2(C)CC1[N+]1(C)CCCCC1.[Br-].[Br-] (stereo not drawn) [Pancuronium dibromide] | 99.4 ± 8.2 | 106 | 105 ± 2.1 | 93.3 |  | 95.5 | 79.4 ± 3.5 | 94.3 ± 4.8 | 103 ± 4.2 |
| CCC(COC(=O)c1cc(OC)c(OC)c(OC)c1)(c1ccccc1)N(C)C (stereo not drawn) [Trimebutine] | 116 ± 6.9 | 109 | 103 ± 7.8 | 92.9 |  | 135 | 84.9 ± 15 | 96.2 ± 2.8 | 111.2 ± 0.53 |
| CCNCC.O=C(O)Cc1ccccc1Nc1c(Cl)cccc1Cl [Diclofenac Diethylamine] | 91.7 ± 19 | 77.9 | 88.7 ± 1.8 | 83.1 | 70.4 ± 10 | 113 | 69 ± 2.6 | 108 ± 7.9 | 94.02 ± 0.47 |
| CCN(C)C(=O)Oc1cccc(C(C)N(C)C)c1.O=C(O)C(O)C(O)C(=O)O (stereo not drawn) [Rivastigmine Tartrate] | 115.8 ± 0.12 | 116 | 127 ± 62 | 119 | 133 ± 51 | 151 | 111 ± 15 | 91.8 ± 31 | 131 ± 13 |
| O=C1CCC2(O)C3Cc4ccc(O)c5c4C2(CCN3CC2CC2)C1O5 (stereo not drawn) [Naltrexone] | 111 ± 8.9 | 121 | 97.4 ± 10 | 103 | 100.1 ± 0.98 | 93.4 | 94.5 ± 12 | 92.4 ± 14 | 130 ± 23 |
| CC(=O)Nc1cc([As](=O)(O)O)ccc1O [Arsonic acid] | 105 ± 4.4 | 144 | 102 ± 22 | 112 | 73.2 ± 4.5 | 105 | 112 ± 25 | 101 ± 23 | 132 ± 15 |
| COc1ccc(C(=O)N2CCCC2=O)cc1 [Aniracetam] | 102 ± 2 | 107 | 147 ± 79 | 104 | 139 ± 1.5 | 95.4 | 96 ± 7.3 | 94.8 ± 14 | 86.1 ± 6.5 |

— the supplement of paper PMC6992640
